Source: PubChem BioAssay (National Center for Advancing Translational Sciences (NCATS))
NS1 inh = influenza NS1 inhibition; 0.4% of 270,000 active; Potency, µM (series often up to 46.1 µM); AID 2326; calls by dose curve; note: actives are rising curves; nearly all actives have a fitted effect of over 50% in size
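Compounds were scored for reversing the slow growth caused by influenza A NS1 in S. cerevisiae, measured by optical density at 600 nm. Assay medium contained 2% galactose at pH 6.0; NS1-free yeast of the same strain were the positive control.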
Shiga toxin inh = blocks Shiga toxin action in Vero cells; Vero cells, Shiga toxin protein synthesis inhibition reporter; inhibition, % at 38.7 µM; 9.2% of 290,000 active; AID 2315; in the data active = inhibition mostly above about 28%, no sharp cut-off; inactive = mostly below about 43%
Pf growth 48h = inhibits P. falciparum growth in the first generation, 48 h; P. falciparum luciferase growth in erythrocytes, 48 h; Potency, µM (top dose mostly 28.7 µM), hits mostly inhibitors; 5.9% of 310,000 active
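Read-out is firefly luciferase luminescence from an integrated reporter in P. falciparum, so falling signal marks reduced parasite growth. Infected erythrocytes were at 2% hematocrit and 0.1% parasitemia (final) in Albumax-supplemented RPMI 1640.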
Pf growth 96h = inhibits malaria parasite growth, 96 h; P. falciparum luciferase reporter growth, 96 h; Potency, µM (top dose mostly 28.7 µM), actives largely listed as inhibitors; 6.9% of 320,000 active
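Two parasite generations (96 h, 37 C, 5% CO2) of compound exposure in infected erythrocytes (0.05% parasitemia, 2% hematocrit). Luciferase-reporter P. falciparum; decreased luminescence indicates inhibited growth, aimed at apicoplast-acting delayed death.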
Cycloheximide cs = counter-screen for Shiga toxin inhibitors: cycloheximide protein synthesis inhibition; cell reporter, cycloheximide protein synthesis inhibition counterscreen; max response, %; 12% of 300,000 active; AID 2314; in the data active = max response mostly above about 13%, no sharp cut-off; inactive = mostly below about 14%; note: read at 38.3 µM for the half of the compounds with a filed dose
A number is an active result; - = inactive; ? = inconclusive; . = no result shown; [ ] = dose if it differs, or a comment. A selection: hits, their analogues and other compounds. The true share with any hit is near 21%. Unless noted, calls come from the whole dose curve; as a rule, active = well fitted inhibition curve with a large enough effect; inconclusive = small, poorly fitted or top-dose-only effect, or another doubt; inactive = no such curve, though single readings can be large or run the other way.

SMILES	NS1 inh	Shiga toxin inh	Pf growth 48h	Pf growth 96h	Cycloheximide cs
Clc1ccc2nc(N3CCCCC3)sc2c1	-	81.6	-	?	38.8
CC(C)c1csc(CN2CCC(CCC(=O)NCC3CCCO3)CC2)n1 (configuration not stated)	-	-	-	?	-
O=C(Nc1cccc(C(=O)O)c1)/C(=C\c1ccccc1)NC(=O)c1cccc2ccccc12	-	-	-	?	-
COc1ccccc1NC(=S)NC1CCCCCCCCCCC1	-	-	1.47µM	?	-
O=C(c1cc2ccccc2oc1=O)N(Cc1cccs1)Cc1ccccc1Cl	-	60	?	-	45
CCN(CC)CCCNc1oc(/C=C/c2ccccc2)nc1C#N	-	-	-	-	22
CCn1c(=O)c(C(=O)Nc2nc3ccccc3[nH]2)c(O)c2ccccc21	-	-	?	-	-
CCOc1ccccc1N1CCN(C(=O)NC2CCCCC2)CC1	-	-	-	1.7µM	-
CC(/C=N/NC(=O)NC1CCCCC1)=C\c1ccccc1	.	46	10µM	-	28
Cc1ccc(C(c2ccc(C)o2)c2cccc([N+](=O)[O-])c2O)o1	-	-	7.4µM	4.7µM	-
CCc1cc2c(-c3ccccc3)cc(=O)oc2cc1OC(=O)c1cccs1	-	-	-	-	-
Cc1ccc2c(c1)C(c1ccncc1)=NNC(c1ccccc1)=N2	-	103.4	-	?	50.1
COc1ccc(-c2cc(C(=O)NCCCn3ccnc3)c3ccccc3n2)c(OC)c1	-	-	?	-	-
Cc1ccc(NC(=O)C2COc3ccccc3O2)cc1C (configuration not stated)	-	.	-	?	26
Cc1cc2c(s1)c1cnn(Cc3ccccc3)c(=O)c1n2C	.	-	.	.	-
CCN=C1SC(C(=O)Nc2ccccc2)CC(=O)N1CC (configuration not stated)	-	-	-	.	-
CCc1ccc2c(c1)N(C[C@H](C)CN(C)C)c1ccccc1S2	-	.	17µM	15µM	.
Cc1nccn1CC(=O)c1ccc(O)c(O)c1	.	.	-	?	.
CCN(CC)S(=O)(=O)c1ccc(C)c(NC(=S)NC2CCCCC2)c1	-	-	15µM	?	-
Cc1noc(C)c1-c1ccc2ncnc(NCc3ccc4c(c3)OCO4)c2c1	.	-	.	.	-
CCOC(=O)N1CCN(C(=O)CN2C(=O)COc3ccc(C(C)(C)C)cc32)CC1	-	-	?	-	-
CC1CCN(c2nc(-c3ccccc3O)nc3ccccc23)CC1	-	-	?	-	-
CC1=CC(C/C(C)=C/COc2ccc3ccc(=O)oc3c2)OC1=O (configuration not stated)	-	24	-	-	16
O=C1CN(C(=O)COc2ccc([N+](=O)[O-])cc2Cl)c2ccccc2N1	.	.	2.94µM	10.4µM	.
C[C@H](NC(=O)c1ccccc1Cl)C(=O)NCCc1ccc(S(N)(=O)=O)cc1	-	-	-	-	-
SMILES	NS1 inh	Shiga toxin inh	Pf growth 48h	Pf growth 96h	Cycloheximide cs
Nc1nc2ccccc2n1C(=O)c1cccs1	.	91	-	-	51
O=C(OCC(=O)N1CCCC1)c1c(Cl)ccc(Cl)c1Cl	-	-	-	-	-
COc1ccc(-n2c(SCC(=O)O)nnc2-c2ccc(NC(=O)c3ccccc3)cc2)cc1	-	-	5.22µM	-	-
CC(C)C(C(=O)Nc1ccc(N2CCOCC2)cc1)N1C(=O)c2ccccc2C1=O (configuration not stated)	-	-	-	-	-
CCCCOc1cccc(C(=O)NC(=S)Nc2cccc(C(F)(F)F)c2)c1	-	-	-	-	-
O=C1NC(Cc2ccccc2)c2nc3ccccc3c(=O)n2-c2ccc(Cl)cc21 (configuration not stated)	.	.	-	-	.
CN1CCN(S(=O)(=O)c2cccc(C(=O)Nc3sccc3C(N)=O)c2)CC1	.	.	13µM	?	.
OC(c1ccccc1)(c1ccccc1)C1CCNCC1	-	-	-	-	-
Cn1c(=O)c(NCCc2ccccc2)c2c3c(cccc31)C(=O)c1ccccc1-2	-	-	.	9.3µM	-
O=C1CC(c2ccc(O)c(O)c2)Oc2cc(O)cc(O)c21 (configuration not stated)	-	-	-	?	-
O=S(=O)(Nc1ccc(O)c2ccccc12)c1cccs1	-	-	-	-	-
O=C(Nc1cccnc1)c1cccs1	-	-	-	-	-
COC(=O)c1ccc(C23CC4(C2)[C@H](CN(CC2CCCCC2)[C@@H]4c2ccccc2)C3c2ccc(Cl)nc2)cc1 (some centres not stated)	-	-	9.3µM	9.3µM	-
CCOC(=O)/C(C#N)=N/Nc1ccccc1C(=O)O	-	-	?	10µM	-
